# Assay results published in PubChem BioAssay (NCATS).
# Inconclusive results are not listed. Where a call stands in place of a potency, no number is given. Active and inactive are the calls of the source. Unless noted, calls follow the shape of the dose curve; as a rule, active = well fitted curve in either direction with a large enough effect (not every such curve was filed as active); inconclusive = small, poorly fitted or top-dose-only effect, or another doubt; inactive = flat fitted curve, though single readings scatter.
# Experiments:
# [1] = biological target: Mitogen-activated protein kinase 10 (Mus musculus) (UniProt Q61831); test: JNK3 AlphaScreen Assay (AID 530);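 also: kinase came from lysate of stimulated human HepG2 cells; signal reports phosphorylation of biotinylated GST-cJun 1-79 at Ser73 with 10 µM ATP; series mostly up to about 57 µM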
# Summary of the method: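 Activity was read by AlphaScreen after JNK3-containing HepG2 lysate (cytokine pre-activated) phosphorylated biotinylated GST-cJun with 10 uM ATP at room temperature. Phospho-Ser73 cJun antibody with Protein-A acceptor beads provided detection.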
# [2] = Confirmation and Secondary Assay for Modulators of Hemoglobin Beta Chain Splicing at IVS2 654 locus (AID 910; active = well fitted curve in the direction sought with a large enough effect; an effect the other way counts as inactive or inconclusive;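 also: HeLa cells stably carrying EGFP split by mutant beta-globin IVS2-654 intron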)
# Summary of the method: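 HeLa cells stably expressing EGFP interrupted by β-globin IVS2-654 intron, seeded overnight in Opti-MEM/2% FCS, then treated 2 days at 37 °C. Restored splicing read as total peak GFP intensity per well by laser scanning cytometry (488 nm excitation, 500–520 nm emission); 500 nM antisense PNA as control.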
# [3] = Confirmation and Secondary Assay for Modulators of Hemoglobin Beta Chain Splicing at IVS2 705 locus (AID 930; active = well fitted curve in the direction sought with a large enough effect; an effect the other way counts as inactive or inconclusive;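 also: HeLa cells stably expressing the EGFP-705 splicing reporter; GFP fluorescence per well restored by corrected splicing of the IVS2-705 intron in EGFP; series mostly up to about 46 µM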)
# Summary of the method: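 HeLa IVS2-705 EGFP reporter cells, 500/well, compound 2 d at 37C; correct splicing yields fluorescent EGFP. Control: 500 nM antisense PNA. Read-out: total peak GFP intensity.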
# [4] = biological target: Ubiquitin carboxyl-terminal hydrolase 1 (Homo sapiens) (UniProt O94782); test: Inhibitors of USP1/UAF1: Pilot qHTS (AID 504865; active = well fitted curve in the direction sought with a large enough effect; an effect the other way counts as inactive or inconclusive;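 also: rhodamine fluorescence freed from ubiquitin-rhodamine substrate followed over time; top concentration of the series differs between compounds; nearly all actives have a fitted effect of over 35% in size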)
# Summary of the method: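 USP1/UAF1 complex (1nM) preincubated with compound 15 min at room temperature, then Ub-Rho substrate (150nM final) added. Fluorescence read kinetically at 480/540 nm, 6 reads every 60 seconds. Buffer: 50mM HEPES pH 7.8, 0.5mM EDTA, 0.1 mg/ml BSA, 1mM TCEP, 0.01% Tween-20.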
# [5] = biological target: Cytochrome P450 3A4 (Homo sapiens) (UniProt P08684); test: qHTS Assay for Activators of Cytochrome P450 3A4 (AID 885; active = well fitted curve in the direction sought with a large enough effect; an effect the other way counts as inactive or inconclusive; also: nearly all actives have a fitted effect of over 65% in size)
# Summary of the method: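 Luminescent readout of luciferin formed from 25 uM Luciferin-PPXE (KM level) by 20 nM CYP3A4 in 200 mM KPO4, with 60 min NADPH-driven reaction at room temperature after 10 min compound exposure. Ketoconazole (57 uM) defined 100% inhibition.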
# [6] = biological target: 3',5'-cyclic-AMP phosphodiesterase 4B (Homo sapiens) (UniProt Q07343); test: qHTS Assay for Inhibitors of PDE-IV (AID 607; active = well fitted activation curve with a large enough effect in the main read-out, with a control signal flat, not every such curve was filed as active)
# Summary of the method: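 Cell-based read-out of cAMP via a modified cyclic nucleotide-gated channel and membrane potential dye (535/590 nm) in HEK293 cells expressing PDE4 endogenously. Compounds tested up to 22.9 uM final; 100 uM RO 20-1724 reference.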
# Sequence of Ubiquitin carboxyl-terminal hydrolase 1 (Homo sapiens) (O94782 whole entry, looked up): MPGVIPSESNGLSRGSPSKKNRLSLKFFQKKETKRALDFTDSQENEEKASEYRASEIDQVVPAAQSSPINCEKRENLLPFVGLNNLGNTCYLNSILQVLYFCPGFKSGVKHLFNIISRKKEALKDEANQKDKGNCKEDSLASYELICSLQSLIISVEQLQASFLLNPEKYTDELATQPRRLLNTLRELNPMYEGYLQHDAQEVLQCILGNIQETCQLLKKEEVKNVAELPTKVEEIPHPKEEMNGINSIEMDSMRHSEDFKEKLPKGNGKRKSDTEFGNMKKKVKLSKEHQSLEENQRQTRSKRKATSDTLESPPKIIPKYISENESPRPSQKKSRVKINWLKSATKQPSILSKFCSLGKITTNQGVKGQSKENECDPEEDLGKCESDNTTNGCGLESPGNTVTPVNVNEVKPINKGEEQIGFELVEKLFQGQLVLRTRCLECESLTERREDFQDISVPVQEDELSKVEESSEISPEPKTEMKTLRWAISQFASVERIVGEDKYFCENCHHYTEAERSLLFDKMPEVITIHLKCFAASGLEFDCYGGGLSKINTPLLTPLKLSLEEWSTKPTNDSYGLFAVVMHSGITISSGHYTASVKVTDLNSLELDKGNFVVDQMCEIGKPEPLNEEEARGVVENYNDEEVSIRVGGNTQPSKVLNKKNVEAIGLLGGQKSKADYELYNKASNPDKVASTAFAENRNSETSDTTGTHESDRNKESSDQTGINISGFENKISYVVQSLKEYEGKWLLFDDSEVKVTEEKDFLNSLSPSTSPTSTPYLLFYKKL
# Sequence of Cytochrome P450 3A4 (Homo sapiens) (P08684 whole entry, looked up): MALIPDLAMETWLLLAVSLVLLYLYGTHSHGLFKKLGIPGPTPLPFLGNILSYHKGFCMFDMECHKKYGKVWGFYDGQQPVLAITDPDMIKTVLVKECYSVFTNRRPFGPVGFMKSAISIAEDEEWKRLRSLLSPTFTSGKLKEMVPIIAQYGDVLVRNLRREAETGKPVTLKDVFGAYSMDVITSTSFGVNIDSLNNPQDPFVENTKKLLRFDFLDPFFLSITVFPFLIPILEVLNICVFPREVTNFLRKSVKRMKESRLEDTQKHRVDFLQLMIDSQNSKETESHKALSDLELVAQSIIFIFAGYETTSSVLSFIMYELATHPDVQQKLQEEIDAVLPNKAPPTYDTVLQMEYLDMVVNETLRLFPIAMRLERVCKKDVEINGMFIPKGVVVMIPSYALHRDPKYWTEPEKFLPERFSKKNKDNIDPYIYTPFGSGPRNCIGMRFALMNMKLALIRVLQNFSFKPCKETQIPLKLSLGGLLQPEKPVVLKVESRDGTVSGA
# Sequence of 3',5'-cyclic-AMP phosphodiesterase 4B (Homo sapiens) (Q07343 whole entry, looked up): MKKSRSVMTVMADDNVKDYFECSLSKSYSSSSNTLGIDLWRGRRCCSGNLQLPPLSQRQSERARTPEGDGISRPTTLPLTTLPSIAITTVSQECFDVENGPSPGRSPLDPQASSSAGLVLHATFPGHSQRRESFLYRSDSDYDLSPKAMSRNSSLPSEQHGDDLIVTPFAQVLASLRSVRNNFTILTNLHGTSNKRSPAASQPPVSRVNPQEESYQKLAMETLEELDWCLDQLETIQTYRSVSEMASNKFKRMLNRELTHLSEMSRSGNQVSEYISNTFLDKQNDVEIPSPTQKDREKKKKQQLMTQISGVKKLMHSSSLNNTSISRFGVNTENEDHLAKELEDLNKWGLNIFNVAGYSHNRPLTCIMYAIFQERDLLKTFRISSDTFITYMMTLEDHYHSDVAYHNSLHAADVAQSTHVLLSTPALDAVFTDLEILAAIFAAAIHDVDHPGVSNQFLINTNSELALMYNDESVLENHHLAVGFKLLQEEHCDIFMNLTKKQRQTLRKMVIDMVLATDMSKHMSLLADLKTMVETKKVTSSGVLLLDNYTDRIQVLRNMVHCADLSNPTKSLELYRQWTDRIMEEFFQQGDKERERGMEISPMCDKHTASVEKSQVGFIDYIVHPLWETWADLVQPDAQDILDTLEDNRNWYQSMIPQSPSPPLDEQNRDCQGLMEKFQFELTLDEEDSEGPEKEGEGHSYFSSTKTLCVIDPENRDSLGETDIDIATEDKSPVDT
smiles,measurement,setting,value
COC(=O)[C@@]1(Cc2ccc(OC)cc2)[C@H]2c3cc(C(=O)N4CCCC4)n(Cc4ccc(OC)c(OC)c4)c3C[C@H]2CN1C(=O)c1ccccc1,outcome,[1],inactive
CC(=O)N1CC=CC1(CC(C)C)C(=O)NCc1ccccn1 (stereo unspecified),outcome,[1],inactive
NCC1O[C@H](O[C@@H]2C(O)[C@H](O[C@H]3OC(CO)C(O)C(N)C3O)[C@@H](N)C[C@H]2N)[C@@H](N)CC1O (stereo partly specified),outcome,[2],inactive
same,outcome,[3],inactive
same,Potency,[4],inactive
CC(C)=C1C(=O)C(c2ccccc2)=C2CN3C(=O)N(CCc4ccccc4)C(=O)[C@]3(C)[C@H]21,outcome,[1],inactive
CCC[C@@H]1C[C@@]1(CCC)C(NP(=O)(c1ccccc1)c1ccccc1)c1ccc(Cl)cc1 (stereo partly specified),outcome,[1],inactive
CCCC[C@H]1C[C@@H]1[C@@H]1N(C(C)=O)[C@H](c2cccc(OC)c2)CC12CC2,outcome,[1],inactive
CCCC/C=C/C(NC(=O)c1ccc(C(=O)OC)cc1)c1ccccc1 (stereo unspecified),outcome,[1],inactive
CCCC[C@@H]1C[C@H]1C(NC(=O)c1ccccc1)c1ccc(C(=O)OC)cc1 (stereo partly specified),outcome,[1],inactive
Cc1cc(C(=O)N[C@@H](c2ccccc2)[C@]2(C)C[C@H]2[C@@H](C)C(=O)Nc2ccc3ccccc3c2)no1,outcome,[1],inactive
C[N+]1(C)C2CC(OC(=O)C(CO)c3ccccc3)CC1C1OC12 (stereo unspecified),outcome,[2],inactive
same,Potency,[4],inactive
COC(=O)[C@@]1(Cc2ccccc2)[C@H]2c3cc(C(=O)N4CCCC4)n(CCO)c3C[C@H]2CN1C(=O)c1ccccc1,outcome,[1],inactive
CCCC[C@@H]1C[C@H]1C(NS(=O)(=O)c1cccc2cccnc12)c1ccc(-c2ccccc2)cc1 (stereo partly specified),outcome,[1],inactive
CNC1C(O)C2OC3OC(C)CC(=O)[C@@]3(O)O[C@H]2[C@H](NC)C1O (stereo partly specified),outcome,[2],inactive
same,outcome,[3],inactive
same,Potency,[4],inactive
NC(N)=Nc1nc(CSCC/C(N)=N\S(N)(=O)=O)cs1,outcome,[2],inactive
same,Potency,[4],inactive
CCc1c2c(nc3ccc(OC)cc13)OC(CC)C2 (stereo unspecified),outcome,[1],inactive
COc1cc(C2c3cc4c(cc3C(OC3OC5COC(C)O[C@@H]5C(O)C3O)C3COC(=O)C23)OCO4)cc(OC)c1O (stereo partly specified),outcome,[2],inactive
same,Potency,[4],inactive
COCCn1c(C(=O)N(C)C)cc2c1C[C@H]1CN(C(=O)c3ccccc3)[C@@](Cc3ccc(F)cc3)(C(=O)OC)[C@@H]21,outcome,[1],inactive
CCCC[C@@H]1C[C@H]1C(NC(=O)c1ccco1)c1ccccc1C(F)(F)F (stereo partly specified),outcome,[1],inactive
COC(=O)[C@@]1(Cc2ccc(OC)cc2)[C@H]2c3cc(C(=O)N(C)C)n(Cc4ccc(C)o4)c3C[C@H]2CN1C(=O)c1ccccc1,outcome,[1],inactive
CCC/C=C(\CCC)C(NC(=O)c1ccco1)c1ccc(C(=O)OC)cc1 (stereo unspecified),outcome,[1],inactive
COc1ccc(CNC(=O)[C@H](C)[C@@H]2C[C@@]2(C)[C@@H](NC(=O)OCc2ccccc2)c2ccccc2)cc1OC,outcome,[1],inactive
COc1ccc2nc3c(c(-c4ccccc4)c2c1)CCC3,outcome,[1],inactive
CNC1C(O)C(O[C@H]2C(O)[C@@H](OC3OC(CN)=CCC3N)[C@H](N)C[C@@H]2N)OC[C@]1(C)O (stereo partly specified),outcome,[2],inactive
same,outcome,[3],inactive
same,Potency,[4],inactive
CCCC[C@@H]1C[C@H]1C(NC(=O)c1ccccc1)c1ccc(C(F)(F)F)cc1 (stereo partly specified),outcome,[1],inactive
COc1ccc(-c2c(O)c3c(OC)c4c(cc3oc2=O)OC(C)(C)CC4)cc1,Potency,[5],inactive
same,outcome,[2],inactive
same,outcome,[3],inactive
same,Potency,[4],inactive
COc1ccc(-c2cc(=O)c3cc(OC)ccc3o2)cc1,Potency,[5],inactive
same,outcome,[2],inactive
same,outcome,[3],inactive
same,Potency,[4],inactive
Cc1nnc(SCC2=C(C(=O)O)N3C(=O)C(NC(=O)Cn4cnnn4)[C@@H]3SC2)s1 (stereo partly specified),outcome,[2],inactive
same,Potency,[4],inactive
COC(=O)[C@H]1C[C@@H]1[C@H](NS(=O)(=O)c1ccc2ccccc2c1)c1ccccc1,outcome,[1],inactive
COCCn1c(C(=O)N2CCCC2)cc2c1C[C@H]1CN(C(=O)c3ccccc3)[C@@](Cc3ccc(OC)cc3)(C(=O)OC)[C@@H]21,outcome,[1],inactive
COC(=O)Cn1c(C(=O)N2CCCC2)cc2c1C[C@H]1CN(C(=O)c3ccccc3)[C@@](Cc3ccccc3)(C(=O)OC)[C@@H]21,outcome,[1],inactive
OC1C=C2CCN3Cc4cc5c(cc4C(C1O)C23)OCO5 (stereo unspecified),outcome,[2],inactive
same,outcome,[3],inactive
same,Potency,[4],inactive
COc1ccc2c3c1OC1CC(O)C=C[C@@]31CCN(C)C2 (stereo partly specified),outcome,[2],inactive
same,outcome,[3],inactive
same,Potency,[4],inactive
COC1=CC(=O)C=C(OC)C1=O,Potency,[5],inactive
same,outcome,[2],inactive
same,outcome,[3],inactive
same,Potency,[4],inactive
CCCN1CC(CSC)C[C@H]2c3cccc4[nH]cc(c34)C[C@H]21 (stereo partly specified),Potency,[5],inactive
same,outcome,[2],inactive
same,outcome,[3],inactive
same,Potency,[4],inactive
COC(=O)[C@@]1(Cc2ccc(OC)cc2)[C@H]2c3cc(C(=O)N(C)C)n(Cc4ccc(S(C)(=O)=O)cc4)c3C[C@H]2CN1C(=O)c1ccccc1,outcome,[1],inactive
COC(=O)[C@@]1(Cc2ccc(F)cc2)[C@H]2c3cc(C(=O)N(C)C)n(Cc4ccc(OC)c(OC)c4)c3C[C@H]2CN1C(=O)c1ccccc1,outcome,[1],inactive
Cc1cc(O)cc(=O)o1,Potency,[5],inactive
same,outcome,[2],inactive
same,outcome,[3],inactive
same,Potency,[4],inactive
CNCC(O)c1cccc(O)c1 (stereo unspecified),outcome,[2],inactive
same,outcome,[3],inactive
same,Potency,[4],inactive
COC(=O)[C@@H]1C[C@H]1[C@@H](NS(=O)(=O)c1ccc2ccccc2c1)c1ccccc1,outcome,[1],inactive
C/C(=C\C1CCCCC1)C(NC(=O)c1cccnc1)c1ccc(-c2ccccc2)cc1 (stereo unspecified),outcome,[1],inactive
same,outcome,[6],inactive
CCC/C=C(\CCC)C(NC(=O)OCC(C)C)c1ccccc1 (stereo unspecified),outcome,[1],inactive
same,outcome,[6],inactive
COC(=O)[C@@]1(Cc2ccc(OC)cc2)[C@H]2c3cc(C(=O)N4CCCC4)n(Cc4ccsc4Br)c3C[C@H]2CN1C(=O)c1ccccc1,outcome,[1],inactive
same,outcome,[6],inactive
C[C@@H](C(=O)Nc1ccc2ccccc2c1)[C@@H]1C[C@@]1(C)[C@@H](NC(=O)c1cccnc1)c1ccccc1,outcome,[1],inactive
same,outcome,[6],inactive
CS(=O)(=O)c1ccc(CNC(=O)[C@H]2C[C@@H]2[C@H](NP(=O)(c2ccccc2)c2ccccc2)c2ccccc2)cc1,outcome,[1],inactive
same,outcome,[6],inactive
COC(=O)[C@@]1(Cc2ccc(F)cc2)[C@H]2c3cc(C(=O)N(C)C)n(CCN4CCOCC4)c3C[C@H]2CN1C(=O)c1ccccc1,outcome,[1],inactive
same,outcome,[6],inactive
COC(=O)[C@@]1(Cc2ccc(F)cc2)[C@H]2c3cc(C(=O)N(C)C)n(CCc4ccccn4)c3C[C@H]2CN1C(=O)c1ccccc1,outcome,[1],inactive
same,outcome,[6],inactive
O=C(NCC1CC1)[C@H]1C[C@@H]1[C@H](NP(=O)(c1ccccc1)c1ccccc1)c1ccccc1,outcome,[1],inactive
same,outcome,[6],inactive
CC(C)=C1C(=O)C(c2ccccc2)=C2CN3C(=O)N(CCc4ccccc4)C(=O)[C@]3(Cc3ccc(C(F)(F)F)cc3)[C@H]21,outcome,[1],inactive
same,outcome,[6],inactive
COCCn1c(C(=O)N2CCCC2)cc2c1C[C@H]1CN(C(=O)c3ccccc3)[C@@](Cc3ccccc3)(C(=O)OC)[C@@H]21,outcome,[1],inactive
same,outcome,[6],inactive
COC(=O)[C@@]1(Cc2ccc(OC)cc2)[C@H]2c3cc(C(=O)N4CCCC4)n(Cc4ccc(O)c(OC)c4)c3C[C@H]2CN1C(=O)c1ccccc1,outcome,[1],inactive
same,outcome,[6],inactive
COC(=O)[C@@]1(Cc2ccccc2)[C@H]2c3cc(C(=O)N(C)C)n(CCSCCO)c3C[C@H]2CN1C(=O)c1ccccc1,outcome,[1],inactive
same,outcome,[6],inactive
COC(=O)[C@@]1(Cc2ccc(OC)cc2)[C@H]2c3cc(C(=O)N(C)C)n(CCc4ccc(OC)c(Br)c4)c3C[C@H]2CN1C(=O)c1ccccc1,outcome,[1],inactive
same,outcome,[6],inactive
COC(=O)[C@@]1(Cc2ccc(F)cc2)[C@H]2c3cc(C(=O)N4CCCC4)n(CCc4ccccn4)c3C[C@H]2CN1C(=O)c1ccccc1,outcome,[1],inactive
same,outcome,[6],inactive
Cc1ccc(CNC(=O)[C@H](C)[C@H]2C[C@]2(C)[C@H](NC(=O)OCc2ccccc2)c2ccccc2)c(F)c1F,outcome,[1],inactive
same,outcome,[6],inactive
COC(=O)[C@@]1(Cc2ccc(OC)cc2)[C@H]2c3cc(C(=O)N(C)C)n(Cc4ccc(Cl)c(C(F)(F)F)c4)c3C[C@H]2CN1C(=O)c1ccccc1,outcome,[1],inactive
same,outcome,[6],inactive
COC(=O)Cn1c(C(=O)N(C)C)cc2c1C[C@H]1CN(C(=O)c3ccccc3)[C@@](Cc3ccc(OC)cc3)(C(=O)OC)[C@@H]21,outcome,[1],inactive
same,outcome,[6],inactive
COC(=O)[C@@]1(Cc2ccc(F)cc2)[C@H]2c3cc(C(=O)N(C)C)n(Cc4ccsc4Br)c3C[C@H]2CN1C(=O)c1ccccc1,outcome,[1],inactive
same,outcome,[6],inactive
COC(=O)[C@@]1(Cc2ccccc2)[C@H]2c3cc(C(=O)N(C)C)n(Cc4ccc(S(C)(=O)=O)cc4)c3C[C@H]2CN1C(=O)c1ccccc1,outcome,[1],inactive
same,outcome,[6],inactive
COC(=O)[C@@]1(Cc2ccc(OC)cc2)[C@H]2c3cc(C(=O)N4CCCC4)n(Cc4ccc(C)c(F)c4F)c3C[C@H]2CN1C(=O)c1ccccc1,outcome,[1],inactive
same,outcome,[6],inactive
O=C(NCC1CC1)[C@@H]1C[C@H]1[C@@H](NP(=O)(c1ccccc1)c1ccccc1)c1ccccc1,outcome,[1],inactive
same,outcome,[6],inactive
C[C@@H](C(=O)N[C@@H](CO)Cc1ccccc1)[C@@H]1C[C@@]1(C)[C@@H](NC(=O)OCc1ccccc1)c1ccccc1,outcome,[1],inactive
same,outcome,[6],inactive
COC(=O)[C@H]1C[C@@H]1[C@H](NS(=O)(=O)c1ccccc1)c1ccccc1,outcome,[1],inactive
same,outcome,[6],inactive
COC(=O)[C@@]1(Cc2ccc(F)cc2)[C@H]2c3cc(C(=O)N4CCCC4)n(Cc4cc(F)cc5c4OCOC5)c3C[C@H]2CN1C(=O)c1ccccc1,outcome,[1],inactive
same,outcome,[6],inactive
CC(C)c1ccc2c([Si](C)(C)C)c3c(nc2c1)-c1cccc(=O)n1C3,outcome,[1],inactive
same,outcome,[6],inactive
COC(=O)[C@@]1(Cc2ccc(OC)cc2)[C@H]2c3cc(C(=O)N4CCCC4)n(Cc4ccc(OC(F)(F)F)cc4)c3C[C@H]2CN1C(=O)c1ccccc1,outcome,[1],inactive
same,outcome,[6],inactive
Cc1ccc(CNC(=O)[C@@H]2C[C@H]2[C@@H](NP(=O)(c2ccccc2)c2ccccc2)c2ccccc2)o1,outcome,[1],inactive
same,outcome,[6],inactive
Cc1ccc(CNC(=O)[C@H](C)[C@H]2C[C@]2(C)[C@H](NC(=O)OCc2ccccc2)c2ccccc2)o1,outcome,[1],inactive
same,outcome,[6],inactive
